From publication PMC7862700, “An all-to-all approach to the identification of sequence-specific readers for epigenetic DNA modifications on cytosine” come the findings set out here.

What all share (assay): DAPPL (digital affinity profiling via proximity ligation, sequencing); 10 mM Tris-HCl pH 7.5, 50 mM NaCl, 1 mM DTT, 4% glycerol, room temperature, 30 min; GST-TFs on glutathione beads, 16-mer random dsDNA library, 0.1% formaldehyde crosslink after washing; high values mean tight binding
Details in all cases: protein: recombinant; tags: N-terminal GST; dsDNA, one strand shown

The target of one experiment is T1, FLI1 (Homo sapiens, UniProt Q01543 1-452).
T1 sequence: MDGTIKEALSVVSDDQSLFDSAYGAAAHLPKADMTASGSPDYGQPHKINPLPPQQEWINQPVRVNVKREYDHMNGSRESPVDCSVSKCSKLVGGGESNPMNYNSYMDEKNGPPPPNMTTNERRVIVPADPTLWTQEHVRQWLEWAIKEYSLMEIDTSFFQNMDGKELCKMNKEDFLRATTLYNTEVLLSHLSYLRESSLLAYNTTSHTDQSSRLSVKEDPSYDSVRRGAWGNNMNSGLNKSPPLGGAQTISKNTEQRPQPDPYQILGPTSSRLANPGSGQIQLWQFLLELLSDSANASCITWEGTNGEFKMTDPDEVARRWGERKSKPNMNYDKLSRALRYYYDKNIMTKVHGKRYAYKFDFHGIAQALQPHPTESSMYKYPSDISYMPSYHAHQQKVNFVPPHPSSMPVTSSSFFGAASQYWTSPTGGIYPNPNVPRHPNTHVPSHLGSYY
A digest of the protocol:
(§1)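 Each value of binding signal is a hexamer's read frequency for a factor divided by the same hexamer's frequency in the tag-only sample. Barcoded, bead-captured GST fusions of human transcription factors made in yeast were pooled with that sample and incubated with 200 nmole of a random double-stranded 16-mer DNA library in Tris/NaCl/DTT/glycerol buffer at room temperature for 30 min. Washing, 0.1% formaldehyde crosslinking, proximity ligation, PCR and Illumina NextSeq500 sequencing followed.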

For another experiment, the target named is T2, ELK1 (Homo sapiens, UniProt P19419 1-428).
T2 sequence: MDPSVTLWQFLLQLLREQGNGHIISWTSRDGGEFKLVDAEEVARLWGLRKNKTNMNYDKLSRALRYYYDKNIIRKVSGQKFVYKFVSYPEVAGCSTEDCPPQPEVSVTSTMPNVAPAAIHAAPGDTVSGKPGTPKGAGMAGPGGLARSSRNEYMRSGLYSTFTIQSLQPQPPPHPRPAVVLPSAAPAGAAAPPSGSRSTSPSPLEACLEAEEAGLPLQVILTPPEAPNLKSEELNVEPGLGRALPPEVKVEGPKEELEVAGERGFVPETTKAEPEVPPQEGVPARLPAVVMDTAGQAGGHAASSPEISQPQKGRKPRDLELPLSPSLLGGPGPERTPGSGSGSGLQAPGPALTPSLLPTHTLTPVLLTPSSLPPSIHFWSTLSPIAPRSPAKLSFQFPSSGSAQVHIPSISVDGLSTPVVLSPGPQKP
In outline: as §1

Another experiment deals with T3, GABPA (Homo sapiens, UniProt Q06546 1-454).
T3 sequence: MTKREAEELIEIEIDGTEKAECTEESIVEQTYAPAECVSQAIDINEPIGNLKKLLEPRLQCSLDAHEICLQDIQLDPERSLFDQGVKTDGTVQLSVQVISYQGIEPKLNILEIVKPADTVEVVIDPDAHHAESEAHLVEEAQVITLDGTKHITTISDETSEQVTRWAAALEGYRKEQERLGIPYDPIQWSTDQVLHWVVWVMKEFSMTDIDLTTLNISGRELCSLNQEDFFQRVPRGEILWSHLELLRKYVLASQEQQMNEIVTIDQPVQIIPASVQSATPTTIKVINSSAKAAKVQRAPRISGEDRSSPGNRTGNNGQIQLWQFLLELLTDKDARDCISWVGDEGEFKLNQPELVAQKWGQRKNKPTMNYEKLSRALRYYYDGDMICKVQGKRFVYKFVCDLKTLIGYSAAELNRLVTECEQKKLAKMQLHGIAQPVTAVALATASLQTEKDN
In outline:
as §1

A further experiment concerns the target T4, ERG (Homo sapiens, UniProt P11308 1-479).
T4 sequence: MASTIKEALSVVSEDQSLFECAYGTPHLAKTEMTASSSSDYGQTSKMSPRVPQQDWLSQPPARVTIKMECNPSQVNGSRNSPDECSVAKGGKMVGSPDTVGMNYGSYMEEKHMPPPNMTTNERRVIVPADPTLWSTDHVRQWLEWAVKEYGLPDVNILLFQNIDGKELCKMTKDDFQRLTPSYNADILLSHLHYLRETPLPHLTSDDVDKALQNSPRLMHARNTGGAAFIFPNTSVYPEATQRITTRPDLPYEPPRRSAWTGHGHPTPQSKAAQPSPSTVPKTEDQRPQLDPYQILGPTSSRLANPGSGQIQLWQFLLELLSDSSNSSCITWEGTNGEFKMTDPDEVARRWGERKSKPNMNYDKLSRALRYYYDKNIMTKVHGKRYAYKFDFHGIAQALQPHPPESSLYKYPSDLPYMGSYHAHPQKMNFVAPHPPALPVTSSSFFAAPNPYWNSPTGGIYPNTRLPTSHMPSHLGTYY
A digest of the protocol:
as §1

The target of a further experiment is ELF1 (Homo sapiens, UniProt P32519 1-619). In outline: as §1
Chain of ELF1 (P32519 whole entry): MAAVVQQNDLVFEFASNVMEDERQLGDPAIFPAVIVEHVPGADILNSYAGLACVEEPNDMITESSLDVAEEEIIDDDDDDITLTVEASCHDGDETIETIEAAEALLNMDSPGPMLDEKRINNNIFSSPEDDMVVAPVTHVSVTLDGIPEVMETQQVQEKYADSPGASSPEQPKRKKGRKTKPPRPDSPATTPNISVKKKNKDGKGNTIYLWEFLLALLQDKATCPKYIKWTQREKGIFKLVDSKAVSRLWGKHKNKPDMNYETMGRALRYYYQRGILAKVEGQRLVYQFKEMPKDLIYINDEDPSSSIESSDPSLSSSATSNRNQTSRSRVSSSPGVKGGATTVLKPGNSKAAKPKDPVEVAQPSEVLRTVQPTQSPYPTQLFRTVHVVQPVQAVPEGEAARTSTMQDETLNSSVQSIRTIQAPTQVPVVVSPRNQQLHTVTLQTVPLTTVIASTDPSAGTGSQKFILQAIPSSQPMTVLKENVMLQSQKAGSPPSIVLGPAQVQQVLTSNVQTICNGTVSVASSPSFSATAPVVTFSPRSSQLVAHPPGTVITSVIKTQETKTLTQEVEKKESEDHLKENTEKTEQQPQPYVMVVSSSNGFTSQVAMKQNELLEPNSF
In a further experiment the target is T5, EHF (Homo sapiens, UniProt Q9NZC4 1-300).
T5 sequence: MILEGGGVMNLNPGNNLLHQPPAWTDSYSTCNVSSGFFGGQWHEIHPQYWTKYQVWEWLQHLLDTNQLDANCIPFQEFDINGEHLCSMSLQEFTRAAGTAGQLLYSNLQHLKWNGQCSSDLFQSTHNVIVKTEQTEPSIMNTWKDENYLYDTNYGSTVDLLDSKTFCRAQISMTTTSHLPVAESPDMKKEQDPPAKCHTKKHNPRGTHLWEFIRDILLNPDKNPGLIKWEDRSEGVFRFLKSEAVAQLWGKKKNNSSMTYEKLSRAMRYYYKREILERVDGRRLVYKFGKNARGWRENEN
A digest of the protocol: as §1

For a further experiment, the target named is SPI1 (Homo sapiens, UniProt P17947 1-270). In outline: as §1
Another experiment deals with SPIB (Homo sapiens, UniProt Q01892 1-262). A digest of the protocol: as §1
Chain of SPIB (Q01892 whole entry): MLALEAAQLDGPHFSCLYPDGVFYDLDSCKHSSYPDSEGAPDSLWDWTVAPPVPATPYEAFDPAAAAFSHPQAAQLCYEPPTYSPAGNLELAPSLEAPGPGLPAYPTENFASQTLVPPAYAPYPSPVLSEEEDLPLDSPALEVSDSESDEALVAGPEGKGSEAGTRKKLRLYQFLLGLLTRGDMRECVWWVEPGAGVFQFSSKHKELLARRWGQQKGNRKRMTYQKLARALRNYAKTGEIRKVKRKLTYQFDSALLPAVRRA
In a further experiment the target is T6, ELK3 (Homo sapiens, UniProt P41970 1-407).
T6 sequence: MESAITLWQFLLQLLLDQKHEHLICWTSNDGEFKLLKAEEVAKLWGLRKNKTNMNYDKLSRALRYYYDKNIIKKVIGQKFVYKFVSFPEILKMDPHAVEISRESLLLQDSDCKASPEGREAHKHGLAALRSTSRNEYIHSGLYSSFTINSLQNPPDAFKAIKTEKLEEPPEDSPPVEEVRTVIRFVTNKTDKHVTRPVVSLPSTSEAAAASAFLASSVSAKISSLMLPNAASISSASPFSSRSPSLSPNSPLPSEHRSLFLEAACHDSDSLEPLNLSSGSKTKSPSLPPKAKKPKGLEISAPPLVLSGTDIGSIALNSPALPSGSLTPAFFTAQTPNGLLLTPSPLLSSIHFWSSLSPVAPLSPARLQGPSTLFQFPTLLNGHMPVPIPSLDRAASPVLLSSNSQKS
In outline:
as §1

The next experiment addresses T7, FEV (Homo sapiens, UniProt Q99581 1-238).
T7 sequence: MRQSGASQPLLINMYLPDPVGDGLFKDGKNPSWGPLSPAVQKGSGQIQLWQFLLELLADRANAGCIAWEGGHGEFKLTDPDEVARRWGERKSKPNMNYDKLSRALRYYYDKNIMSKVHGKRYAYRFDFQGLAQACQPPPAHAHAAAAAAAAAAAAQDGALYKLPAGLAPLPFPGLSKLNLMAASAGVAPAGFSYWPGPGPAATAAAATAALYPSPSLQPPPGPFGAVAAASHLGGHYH
A digest of the protocol: as §1

Another experiment concerns the target ETV5 (Homo sapiens, UniProt P41161 1-510). A digest of the protocol: as §1
A further experiment has as its target T8, SPIC (Homo sapiens, UniProt Q8N5J4 1-248).
T8 sequence: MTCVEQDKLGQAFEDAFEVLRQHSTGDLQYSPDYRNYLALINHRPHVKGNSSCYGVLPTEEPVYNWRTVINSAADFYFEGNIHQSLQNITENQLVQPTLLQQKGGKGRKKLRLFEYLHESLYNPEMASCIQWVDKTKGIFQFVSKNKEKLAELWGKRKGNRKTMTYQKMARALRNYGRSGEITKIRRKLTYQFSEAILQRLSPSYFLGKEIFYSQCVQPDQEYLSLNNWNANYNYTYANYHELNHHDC
In outline:
as §1

In the next experiment the target is ELF4 (Homo sapiens, UniProt Q99607 1-663). In outline: as §1
Chain of ELF4 (Q99607 whole entry): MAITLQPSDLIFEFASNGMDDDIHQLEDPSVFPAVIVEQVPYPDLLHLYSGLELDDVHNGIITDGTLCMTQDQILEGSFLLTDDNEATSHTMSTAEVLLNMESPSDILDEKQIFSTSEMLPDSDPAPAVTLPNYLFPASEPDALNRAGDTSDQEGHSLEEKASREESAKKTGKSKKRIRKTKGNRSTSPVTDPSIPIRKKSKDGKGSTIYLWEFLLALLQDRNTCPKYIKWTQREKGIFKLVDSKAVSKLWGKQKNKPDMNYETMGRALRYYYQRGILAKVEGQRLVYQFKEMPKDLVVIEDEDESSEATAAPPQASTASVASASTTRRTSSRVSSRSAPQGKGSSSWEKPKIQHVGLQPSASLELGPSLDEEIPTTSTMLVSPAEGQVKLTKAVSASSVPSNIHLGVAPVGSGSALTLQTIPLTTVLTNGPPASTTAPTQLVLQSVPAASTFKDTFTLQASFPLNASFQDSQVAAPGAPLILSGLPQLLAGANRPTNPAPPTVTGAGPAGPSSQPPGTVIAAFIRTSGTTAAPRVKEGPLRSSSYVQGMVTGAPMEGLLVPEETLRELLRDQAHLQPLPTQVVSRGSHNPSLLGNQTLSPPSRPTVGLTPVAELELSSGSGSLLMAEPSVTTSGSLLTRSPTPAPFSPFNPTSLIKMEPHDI
The target of a further experiment is T9, ELK4 (Homo sapiens, UniProt P28324-2 1-405).
T9 sequence: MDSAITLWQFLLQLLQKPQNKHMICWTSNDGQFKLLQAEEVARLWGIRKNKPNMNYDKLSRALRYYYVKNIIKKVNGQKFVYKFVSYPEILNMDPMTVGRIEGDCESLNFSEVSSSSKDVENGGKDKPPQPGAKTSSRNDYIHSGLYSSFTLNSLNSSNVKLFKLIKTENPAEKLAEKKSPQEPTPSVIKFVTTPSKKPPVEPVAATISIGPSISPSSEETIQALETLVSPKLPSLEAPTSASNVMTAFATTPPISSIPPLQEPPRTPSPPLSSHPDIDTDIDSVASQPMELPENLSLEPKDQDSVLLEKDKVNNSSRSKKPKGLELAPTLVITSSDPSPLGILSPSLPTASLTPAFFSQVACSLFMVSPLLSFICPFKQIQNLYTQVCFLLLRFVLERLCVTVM
A digest of the protocol:
as §1

Another experiment deals with T10, ETV2 (Homo sapiens, UniProt O00321 1-342).
T10 sequence: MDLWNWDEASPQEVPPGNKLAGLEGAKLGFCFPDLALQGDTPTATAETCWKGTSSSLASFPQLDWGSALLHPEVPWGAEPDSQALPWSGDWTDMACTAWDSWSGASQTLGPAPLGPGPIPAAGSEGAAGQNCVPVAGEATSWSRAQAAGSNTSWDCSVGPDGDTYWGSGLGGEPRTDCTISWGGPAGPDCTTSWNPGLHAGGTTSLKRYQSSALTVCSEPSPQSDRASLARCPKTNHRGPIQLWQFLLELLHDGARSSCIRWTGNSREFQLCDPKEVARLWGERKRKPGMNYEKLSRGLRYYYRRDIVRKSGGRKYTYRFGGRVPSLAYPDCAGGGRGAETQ
A digest of the protocol:
as §1

A further experiment concerns the target T11, ELF3 (Homo sapiens, UniProt P78545 1-371).
T11 sequence: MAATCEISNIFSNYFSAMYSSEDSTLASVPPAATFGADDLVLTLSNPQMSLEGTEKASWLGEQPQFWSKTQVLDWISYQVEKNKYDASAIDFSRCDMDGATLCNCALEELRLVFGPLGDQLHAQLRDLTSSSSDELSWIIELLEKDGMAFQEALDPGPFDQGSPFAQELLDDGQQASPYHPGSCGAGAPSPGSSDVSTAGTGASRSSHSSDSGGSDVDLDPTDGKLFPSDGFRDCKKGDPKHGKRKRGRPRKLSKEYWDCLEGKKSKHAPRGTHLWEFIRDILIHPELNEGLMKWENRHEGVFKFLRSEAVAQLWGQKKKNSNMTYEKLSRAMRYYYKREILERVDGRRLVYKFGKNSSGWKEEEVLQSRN
A digest of the protocol: as §1

Another experiment addresses ETV1 (Homo sapiens, UniProt P50549 1-477). A digest of the protocol: as §1

Chain of ETV5 (P41161 whole entry): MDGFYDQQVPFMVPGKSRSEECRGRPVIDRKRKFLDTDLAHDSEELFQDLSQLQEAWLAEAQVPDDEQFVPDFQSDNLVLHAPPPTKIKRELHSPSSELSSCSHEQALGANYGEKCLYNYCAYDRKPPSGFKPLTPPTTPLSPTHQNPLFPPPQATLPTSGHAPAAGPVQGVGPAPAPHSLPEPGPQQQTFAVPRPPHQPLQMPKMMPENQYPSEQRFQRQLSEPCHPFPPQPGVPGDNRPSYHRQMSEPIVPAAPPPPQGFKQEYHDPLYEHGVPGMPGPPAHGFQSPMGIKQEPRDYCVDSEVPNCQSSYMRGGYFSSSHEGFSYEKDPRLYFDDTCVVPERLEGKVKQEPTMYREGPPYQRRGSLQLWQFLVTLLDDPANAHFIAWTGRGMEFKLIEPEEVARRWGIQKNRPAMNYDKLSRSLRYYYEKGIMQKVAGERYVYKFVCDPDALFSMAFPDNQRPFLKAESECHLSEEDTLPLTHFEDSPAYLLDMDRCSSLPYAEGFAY
Chain of ETV1 (P50549 whole entry): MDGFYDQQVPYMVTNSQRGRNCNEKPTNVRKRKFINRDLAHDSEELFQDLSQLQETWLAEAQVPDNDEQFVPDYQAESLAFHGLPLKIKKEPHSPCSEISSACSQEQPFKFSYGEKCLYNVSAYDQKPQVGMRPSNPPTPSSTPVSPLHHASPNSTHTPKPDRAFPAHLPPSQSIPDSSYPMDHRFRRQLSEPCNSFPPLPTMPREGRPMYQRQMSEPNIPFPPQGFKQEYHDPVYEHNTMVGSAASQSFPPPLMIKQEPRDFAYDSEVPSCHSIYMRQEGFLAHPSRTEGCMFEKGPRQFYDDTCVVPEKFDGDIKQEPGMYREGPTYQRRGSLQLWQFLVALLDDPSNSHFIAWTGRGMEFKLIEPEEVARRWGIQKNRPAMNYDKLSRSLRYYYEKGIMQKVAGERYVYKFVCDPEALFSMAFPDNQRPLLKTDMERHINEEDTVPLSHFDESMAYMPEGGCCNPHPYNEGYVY

Take AACCAC: the binding signal with FLI1 was 1.18 fold enrichment (6-mer frequency, TF over GST control); in the experiment with ELK1 it was 1.19 fold enrichment (6-mer frequency, TF over GST control); in the experiment with GABPA it was 1.17 fold enrichment (6-mer frequency, TF over GST control); with ERG, 1.15 fold enrichment (6-mer frequency, TF over GST control); with ELF1, 1.25 fold enrichment (6-mer frequency, TF over GST control); with EHF, 1.16 fold enrichment (6-mer frequency, TF over GST control). Further, the binding signal in the experiment with SPI1 was 1.12 fold enrichment (6-mer frequency, TF over GST control); with SPIB, 1.19 fold enrichment (6-mer frequency, TF over GST control); in the experiment with ELK3, 1.29 fold enrichment (6-mer frequency, TF over GST control); with FEV, 1.2 fold enrichment (6-mer frequency, TF over GST control); with ETV5, 1.17 fold enrichment (6-mer frequency, TF over GST control); with SPIC, 1.25 fold enrichment (6-mer frequency, TF over GST control). Moreover, the binding signal with ELF4 was 1.26 fold enrichment (6-mer frequency, TF over GST control); in the experiment with ELK4 it was 1.26 fold enrichment (6-mer frequency, TF over GST control); with ETV2, 1.05 fold enrichment (6-mer frequency, TF over GST control); with ELF3, 1.21 fold enrichment (6-mer frequency, TF over GST control); with ETV1, 1.17 fold enrichment (6-mer frequency, TF over GST control).
